Drawing on PubChem BioAssay (NCI), this text covers growth for 40 compounds.

The panel holds about 83,000 compounds, 20% with a hit somewhere; the sample as a whole holds those more often.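 Plates (96-well) were seeded with cells, treated with compound at one concentration, and incubated for 48 hours before percent growth was determined.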 Values without a mark were called inactive. Active and inactive are the calls of the source.

The test system of the assay is RPMI-8226 leukemia. Kind of assay: NCI-60 one-dose screen, 48 h (100 = growth as untreated, 0 = no growth, -100 = all killed). To be noted: 10 µM unless noted. On the procedure:
Growth inhibition of the RPMI-8226 human tumor cell line is measured as a screen for anti-cancer activity. Cells are grown in 96 well plates and exposed to the test compound for 48 hours. Compounds are tested at a single concentration, which is 10^-5 M for most compounds. The reported endpoint is percent growth (GI% or GIPRCNT), where numbers from 0 - 100% represent growth inhibition, and numbers from -100% - 0 represent cell death. For example, a value of 40 represents 60% growth inhibition. A value of 0 means no net growth occurred over the course of the experiment. A value of -40 indicates 40% of cells at the beginning of the experiment died by the end of the experiment. A value of -100 means all cells are dead at the end of the experiment.
NCI-60 Human Tumor Cell Lines Screen was performed using the standard one-dose NCI protocol, which is described in more detail at https://dtp.cancer.gov/discovery_development/nci-60/default.htm.
Compounds with GIPRCNT values below 10 were considered active. Activity score was based on GIPRCNT using the following formula: […]
Score is 0 for GIPRCNT values of 100 or above, 50 for GIPRCNT values of 0, and 100 for GIPRCNT values of -100.
Take `O=C(NNc1nc2c(F)cccc2n2cccc12)c1cnccn1`: the growth was 10.6%.
In the case of `COc1ccc(N2CCN(c3ccc(NC4=C(Cl)C(=O)c5ncccc5C4=O)cc3)CC2)cc1`, the growth is 35.5%.
`O=S(=O)(NCCNc1nccc(-c2c(-c3cccc(F)c3)nc3sccn23)n1)c1ccc(Cl)cc1`: the growth is 59.4%.
Consider `CCOc1ccc(/C=N/Nc2cc(C)nc3ccc(Br)cc23)cc1`, for which the growth is 71.4%.
For `CCNc1nc2cc(Nc3ccnc4cc(Cl)ccc34)ccc2o1`, the growth is 80.9%.
For `CCC(=O)Oc1ccc(/C(=C(\C)c2ccccc2)c2ccc(OCCN3CCCCC3)cc2)cc1`, the growth is 62.9%.
Consider `Cc1ccc(CNc2c3ccccc3nc3cc(NC(=O)CCN4CCCC4)ccc23)cc1`, for which the growth is -44.6% (active).
The value for `Cc1cccc(C)c1N=c1oc2ccc(Cl)cc2nc1-c1ccccc1O` was 82.9%; that for `C=CCN1C(=O)/C(=C/C(=O)OC)S/C1=N\NC(=O)c1cc2ccc1/C=C\c1ccc(cc1)/C=C\2` was -9.36% (active); that for `COc1ccc(-c2nc(S(=O)(=O)c3ccccc3)c(S(=O)CC(=O)N3CCC(C)CC3)o2)cc1` (stereo not given) was -14.6% (active).
For the compound `Oc1c(Cl)cc(Cl)c(Cl)c1CNCCNCc1c(O)c(Cl)cc(Cl)c1Cl`, the growth is 18%.
Turning to `Cc1nc2ccc(Cl)cn2c1-c1nnc(SCc2ccc([N+](=O)[O-])cc2)o1`, the growth was 81.9%.
On to `Cc1cnc(C(=O)Nc2nc3ccc(S(=O)(=O)Nc4ccc(C(C)(C)C)cc4)cc3[nH]2)cn1`, for which the growth was 18.6%.
On to `O=C(CCN1CCCC1)Nc1ccc2c(NCCCCc3ccccc3)c3ccccc3nc2c1`, for which the growth was -42.7% (active).
As to `Cn1cc(-c2csc(-c3c[nH]c4ccccc34)n2)c2ccnc(Cl)c21`, the growth is 53.8%.
On to `C=C1C(=O)O[C@H]2[C@H]1CC/C(COC(=O)NCc1c[nH]c3ccc(F)cc13)=C\CC[C@@]1(C)O[C@@H]21`, for which the growth was -24.4% (active).
Take `COc1ccc(/C=C/c2nc(Nc3ccc(S(=O)(=O)NC(C)=O)cc3)c3ccccc3n2)cc1`: the growth is 76.9%.
In the case of `NS(=O)(=O)c1ccc(Cn2c(SCC(=O)N/N=C/c3ccccc3O)nc3ccccc3c2=O)cc1`, the growth is 49.7%.
With `O=C(/C=C(/C=C/c1coc2ccccc12)OB(F)F)/C=C/c1coc2ccccc12`, the growth is 84.9%.
Regarding `COc1cc2nc(-c3ccc(Cl)cc3)cc(OCCCN3CCOCC3)c2cc1OC`, the growth was 20.4%.
`O=S(=O)(NCCNc1nccc(-c2c(-c3cccc(O)c3)nc3occn23)n1)c1ccccc1`: the growth is 92.8%.
The same measure for `Cc1ccc(NC(=O)c2cc(-c3nc4ccccc4s3)c(=O)n(NS(=O)(=O)c3ccc(Cl)cc3)c2N)cc1`: 94.6%; for `COc1ccc(/C=C2\COc3ccc(-c4ccccc4)cc3C2=O)c(OC)c1`: 77.4%; for `CCCCOc1ccc(/C=N/Nc2cc(C)nc3ccc(Br)cc23)cc1`: -15.9% (active).
`N#CC1C(C#N)C(C(=O)c2ccc(Br)cc2)N2c3ccccc3C=CC12` (stereo not given): the growth is 94.1%.
The value for `CCCNC(=O)Oc1ccc(/C(=C(\C)c2ccccc2)c2ccc(OCCCN(C)C)cc2)cc1` was 63.4%.
Regarding `NS(=O)(=O)c1ccc(CCn2c(SCC(=O)c3ccc(Cl)cc3)nc3ccccc3c2=O)cc1`, the growth is 107%.
Turning to `COC(=O)/C=C1\S/C(=N\NC(=O)c2cc3ccc2/C=C\c2ccc(cc2)/C=C\3)N(c2ccccc2)C1=O`, the growth was -20.9% (active).
Regarding `CCOC(=O)c1ccc2c(c1)ncn2-c1ccc(NC(=O)Nc2cccc(C)c2)cc1`, the growth is 45.5%.
For the compound `c1ccc2c(-c3c[nH]c4ccccc34)c3c(cc2c1)[nH]c1ccccc13`, the growth was 54.5%.
In the case of `CN1CCN(C(=O)[C@]23CCC(C)(C)C[C@H]2C2=CC[C@@H]4[C@@]5(C)C/C(=C/c6ccncc6)C(=O)C(C)(C)[C@@H]5CC[C@@]4(C)[C@]2(C)CC3)CC1`, the growth was 7.22% (active).
With `Cc1nn(-c2ccccc2)c(Oc2c(Cl)cccc2Cl)c1/C=N/N=c1\sc2ccccc2n1C`, the growth was 36.6%.
The same measure for `O=C(/C=C/c1ccc(Cl)cc1)c1ccc(NC(=O)N2CCN(c3cc4c(cc3F)c(=O)c(C(=O)O)cn4C3CC3)CC2)cc1`: 79.1%.
The value for `COc1cc(-c2csc(NC(=O)c3cc(F)cc(C(F)(F)F)c3)n2)cc(OC)c1OC` was -4.32% (active); that for `COc1ccc(C(=O)CC#N)cc1` was 110%; that for `Cc1cccc(NC(=O)Nc2ccc(-n3cnc4cc(-c5ccc(O)cc5)ccc43)cc2)c1` was 12.4%.
As to `O=C1c2ccccc2C(=O)c2c([N+](=O)[O-])ccc(Cl)c21`, the growth was 81.8%.
In the case of `COc1cc2oc(-c3cccc(C(=O)Nc4ccc(Br)cc4)c3)cc(=O)c2c(OC)c1OC`, the growth was 8.6% (active).
Take `COc1ccccc1NS(=O)(=O)c1cccc(C(=O)Nc2ccc(Br)cc2)c1`: the growth is 38.4%.
Consider `Cc1ccc(C(=O)/C(=C/c2ccc([N+](=O)[O-])cc2)SCc2ccc(Cl)cc2)cc1`, for which the growth is -32.7% (active).
